In all, about 410,000 compounds went through this assay and about 18,000 (4.4%) were called active. Not shown: some 7% with an inconclusive outcome. Shown is part of a subset that was picked to be rich in actives. Unmarked numbers belong to inactive results. Rule as the data show it: active = activity change below about -60%; inconclusive = no clear call, values can overlap the other calls; inactive = above about -39%.
Test: qHTS Assay for inhibitors of the human cytomegalovirus (HCMV)
Conditions: HFF cells, HCMV-luciferase reporter, 72 h; at 57.5 µM; hits give low values
Outline: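 HFF cells seeded 16 h at 37C, treated with compounds, infected with luciferase-reporter HCMV at MOI 1 PFU/cell; luciferase read at 72 h post infection, normalized to buffer-only and Salinomycin controls.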
% is scaled to controls: 0 for no effect and ±100 for the full control effect.

Structure (SMILES) | activity change, negative = inhibition
Cc1cc(C)n(CCNCc2c(C(=O)N3C[C@@H](C)O[C@@H](C)C3)nc3ccc(Cl)cn23)n1 | 18.2%
CC1=C(C(=O)N2CCN(c3cccc(C(F)(F)F)c3)CC2)C2(CCCCC2)OC1=O | 30.4%
C/C(=C/c1ccccc1)C(=O)N1CCN(c2ccccc2)CC1 | -16.3%
CCn1c2ccccc2c2nnc(SCC(=O)O)nc21 | -4.51%
COc1ccc(-c2noc(CSc3nc4ccc(C)cc4[nH]3)n2)cc1 | -38.7%
Cc1ccc(C(=O)Nc2ccccc2F)cc1S(=O)(=O)N1CCOCC1 | 31.5%
CCOC(=O)c1c(C)[nH]c(CCC(=O)Nc2ccc(OC)c(OC)c2)c1C | 41.8%
CCOc1cccc(SCc2noc(C(=O)NC(C)C)c2C(=O)O)c1 | -61.6% (active)
CCOC(=O)C1CCC(CN(Cc2ccc(OC)cc2)S(=O)(=O)c2ccc(F)c(C(=O)Nc3cc(C)ccc3C)c2)CC1 (centres undefined) | -8.08%
CCC(=O)c1ccc(OCC(=O)N2CCN(CC(=O)Nc3ccc(C)cc3)CC2)cc1 | 6.75%
CC(C)CCn1c(=O)c2c(nc3n2CCCN3Cc2ccccc2)n(C)c1=O | -22.4%
CCN(C(=O)c1cc([N+](=O)[O-])ccc1NCc1cccnc1)c1ccccc1 | -61.2% (active)
Cc1nnc(N/N=C/c2ccccn2)[nH]c1=O | -97.8% (active)
O=C(NNS(=O)(=O)c1ccccc1)c1cnn(-c2ccc(Cl)cc2)c1C(F)(F)F | 2.04%
COCC(C)n1c(C)cc(C(=O)CSc2cc(C)c3ccccc3n2)c1C (centres undefined) | -3.64%
Cc1nnnn1/C(=C\c1ccccc1)C(=O)OCC(=O)N1CC2(C)CC1CC(C)(C)C2 (centres undefined) | -85.3% (active)
CNc1nc(SC)nc(N(C#N)CC(=O)OC)n1 | 81.6%
CCN(C(=O)CSc1nc(N)cc(=O)[nH]1)C1CCS(=O)(=O)C1 (centres undefined) | -1.32%
CC(C)S(=O)(=O)c1oc(-c2ccc(F)cc2)nc1S(=O)(=O)c1ccc(F)cc1 | -98.8% (active)
S=c1c2[nH]cnc2ncn1CCSc1ncnc2nc[nH]c12 | -16%
Cc1cc(O)c(C(c2ccccc2)N2CCN(c3ccccc3F)CC2)c(=O)n1Cc1ccco1 (centres undefined) | 11.6%
CCN(CC)CCNC(=O)c1ccc(NC(=O)c2c(F)cccc2Cl)cc1 | -23.1%
COc1cccc(NC(=O)c2ccc3nc(CCc4ccccc4)oc3c2)c1 | 41.2%

Structure (SMILES) | activity change, negative = inhibition
CCOc1ccc(CCNC(=O)Cn2nc(CC)n3c(cc4sc(CC)cc43)c2=O)cc1OCC | -8.37%
CC(=O)c1ccc(NC(=O)CSc2c(C(C)C)cnc3c2c(=O)n(C)c(=O)n3C)cc1 | -7.7%
FC(F)(F)c1cc(Nc2nc3ccccc3c3nncn23)ccc1Cl | -13.6%
CCOC(=O)c1c(C)[nH]c(C)c1S(=O)(=O)N1CCC(C(=O)Nc2ccc(C)c(Cl)c2)CC1 | 1.11%
CCCNC(=O)c1ccc(Cn2c(SCC(N)=O)nc3ccccc3c2=O)cc1 | 4.58%
CC(=O)N1CCCc2ccc(NS(=O)(=O)c3ccc(F)cc3F)cc21 | 51.5%
O=C(Nc1ccccc1Cl)N1CCC(CN2CCCC2)CC1 | 37.3%
O=C(CNS(=O)(=O)c1cccs1)N1CCN(c2ccccc2Cl)CC1 | 68.5%
O=C(Cn1cc(C(=O)c2cccs2)c2ccccc21)NCc1cccs1 | -5.26%
CCCCN(C(=O)C1=NN(c2cc(C)ccc2C)C(=O)CC1)c1c(N)n(CCC)c(=O)[nH]c1=O | 8.37%
COc1cc(/C=C/C(=O)O)cc(S(=O)(=O)Nc2ccccc2SC)c1OC | -14.9%
NS(=O)(=O)c1ccc(CNC(=O)c2cc(S(=O)(=O)N3CCOCC3)ccc2N2CCCC2)cc1 | -10.4%
CN(C)C(CNC(=O)c1cc(Br)c(Br)s1)c1ccco1 (centres undefined) | -67.9% (active)
CCOC(=O)/C(=C\c1ccc([N+](=O)[O-])cc1)C(=O)c1cc(C(C)=O)c(Nc2ccccc2)s1 | -106% (active)
Cc1ccc2nc(COc3ccccc3NC(=O)Nc3ccc(F)c(Cl)c3)cc(=O)n2c1 | 9.77%
Cc1nnc(NCc2ccccc2)c2c1nnn2Cc1ccc(F)cc1 | -5.95%
CC(=O)NC(c1ccccc1)c1nc(-c2cccc(C(C)C)c2)cs1 (centres undefined) | -66.8% (active)
Cc1ccc(CCNC(=O)c2ccc(CNS(=O)(=O)c3ccc(C)cc3)cc2)cc1 | -11.4%
CCc1nnc(NC(=O)C2CCN(C(=O)c3ccccc3C)CC2)s1 | 17.6%
COc1ccccc1NC(=O)CSC1=Nc2ccccc2C2=NC(CC(=O)NCc3cccs3)C(=O)N12 (centres undefined) | 11.4%
COc1ccc(-c2nc(CN3CCC(C(=O)NCCN(CC(C)C)CC(C)C)CC3)c(C)o2)cc1OC | -0.431%
COc1cc(OC)c(N(C)C(=O)c2cc3c(=O)oc4ccccc4c3s2)cc1Cl | -8.12%
O=c1c(NCc2cccs2)nccn1-c1ccccc1 | 54.2%

Structure (SMILES) | activity change, negative = inhibition
COC(=O)C1C(=O)NCC1c1ccc(OC)cc1 (centres undefined) | 19.2%
CCCOC(=O)c1c(NC(=O)c2cnn3c2NC(c2ccccc2)CC3C(F)(F)F)sc2c1CCCC2 (centres undefined) | -29.2%
COc1ccc(-n2c(SCC(=O)Nc3ccc(Cl)c(C)c3)nc3n[nH]c(C)c3c2=N)cc1 | 0%
COc1ccc(C(CCNCc2ccccc2F)c2ccc(F)cc2)cc1 (centres undefined) | -62.4% (active)
Cc1ccnc(NC(=O)C2CCN(S(=O)(=O)c3c(C)c(C)cc(C)c3C)CC2)c1 | -4.39%
Cc1[nH]nc(-c2ccc(OCc3cnn(-c4ccccc4)c3)cc2O)c1Oc1ccc(Cl)cc1 | -95.2% (active)
COc1cccc(NC(=O)Cn2c(=O)cc(C)c3c(C)nn(-c4cccc(F)c4)c32)c1 | 2.05%
CCN(C(=O)Cn1c(=O)nc(-c2ccccc2)c2cc(Cl)ccc21)c1cccc(C)c1 | -20.1%
Cn1nccc1/C=N\NC(=O)c1ccc(Cl)cc1 | 45.6%
Cc1cccc(NC(=O)NC2(C)CCS(=O)(=O)C2)c1 (centres undefined) | 14.3%
COc1cc2c(cc1OC)C(c1cccc([N+](=O)[O-])c1)=NCC2 | 54.4%
N#Cc1ccccc1NC(=O)COc1c(Br)cc(Br)c2cccnc12 | 85.2%
CNS(=O)(=O)c1cccc(C(=O)NC2CCCc3ccccc32)c1 (centres undefined) | -19.2%
O=C(NCCCCc1ccccc1)C1CC(c2ccc([N+](=O)[O-])cc2)=NO1 (centres undefined) | 1.01%
CCN(CC)c1ccc(NC(=O)Cn2nc3c(cc2=O)CCCC3)c(C)c1 | -12.7%
CCOC(=O)c1ccc(NC(=O)CC2C(=O)N(c3cccc(OC)c3)C(=O)N2C2CCCCC2)cc1 (centres undefined) | -1.63%
O=C(Nc1nnc(C2CC(=O)N(c3ccc(Cl)cc3)C2)s1)c1ccco1 (centres undefined) | 5.75%
Cc1ccc(N(CC(=O)NCC(C)c2ccccc2)S(=O)(=O)N(C)C)cc1 (centres undefined) | -6.91%
O=C(O)CN1c2cccc3cccc(c23)S1(=O)=O | 24.9%
CC(=O)Nc1ccc(S(=O)(=O)N2CCn3cccc3C2C)cc1 (centres undefined) | 36.8%
CCc1ccc(CNC(=O)c2ccc(CS(=O)c3ccc(Br)cc3)o2)cc1 (centres undefined) | 10.6%
COC(=O)c1ccc2c(c1)N(CC(=O)Nc1ccc(C)c(C)c1)C(=O)c1ccccc1S2 | 6.12%
CC1=NN(C(=O)c2ccc(Br)cc2)C(O)(c2ccccc2)C1 (centres undefined) | -17.6%

Structure (SMILES) | activity change, negative = inhibition
COc1ccc(NC(=O)CSc2ncnc3[nH]ncc23)cc1 | -2.36%
COc1ccc(C)cc1NC(=O)c1[nH]c(C)c(C(C)=O)c1C | 106%
CCOC(=O)c1c(-c2ccc(C)cc2)csc1/N=C(\C)C1=C(O)c2ccccc2C1=O | -62.8% (active)
Cc1ccc(NC2=C(c3ccc(C(F)(F)F)cc3)C(=O)c3ccccc32)cc1F | -26.8%
O=C(Nc1cccc([N+](=O)[O-])c1)N1CCc2ccccc2C1 | -65.7% (active)
Cc1ccc(-c2nc(SCc3ccc(Br)cc3)n3[nH]c(=O)cc3n2)cc1 | 81.8%
O=C(C(=O)N1CCN(c2ccccc2)CC1)c1ccc2c(c1)OCO2 | -64.4% (active)
COc1cccc2c1C(=O)c1c(O)c3c(c(O)c1C2=O)CC(O)(C(C)=NNC(=O)c1ccc(Cl)c(Cl)c1)CC3OC1CC(N)C(O)C(C)O1 (centres undefined) | -99% (active)
C=CCn1c(C)cc(C2=NNC(=NCC)SC2)c1C | -99.5% (active)
Cc1cc(C)nc(N2C(=O)CC(Cc3ccccc3)C2=O)n1 (centres undefined) | -1.22%
Cc1cccc(NC(=O)N2CCCCCC2)c1C | 57.9%
CCn1cc(C(=O)OCC(=O)Nc2cc(C)cc(C)c2)c(=O)c2ccc(C)nc21 | -39.2%
CC1CCN(Cc2nc3c(c(=O)n(C)c(=O)n3C)n2CCc2ccccc2)CC1 | -62.3% (active)
Cc1ccccc1Nc1nn2c(=O)c3ccc(C(=O)NCCc4ccc(Cl)cc4)cc3nc2s1 | -8.87%
O=C(CSc1ncc(CO)n1Cc1ccc(F)cc1)NCc1ccco1 | -7.64%
O=C(NCc1ccco1)c1ccc([N+](=O)[O-])cc1Cl | -4.15%
CCOc1ccc(C(C(=O)NC2CCCC2)N(C(=O)c2snc(C(N)=O)c2N)C2CCCC2)cc1 (centres undefined) | -24.5%
CCOC(=O)c1ccc(CN(Cc2ccccc2)S(=O)(=O)c2ccc(Cl)cc2)cc1 | -6.46%
O=C(N/N=C/c1sc(N2CCCCC2)nc1-c1cccs1)c1cccnc1 | -80.6% (active)
CCCc1c(C(=O)Nc2ccc(F)cc2)cnn1-c1ccccc1 | 64.5%

— PubChem BioAssay AID1259415 (National Center for Advancing Translational Sciences (NCATS), 2018)
